Compounds with a hit are over-represented: about 11% of the library has one in this group of screens.
L3MBTL1 inh: blocks human L3MBTL1; 230,000 compounds, 0.66% hits; Q9Y468; AID 485360; Potency, µM (top dose mostly 57.1 µM), for the others: at the top dose activity, negative = inhibition, usual class: inhibitors; AlphaScreen L3MBTL1–H3K9me1 peptide binding; further: on the % scale 0 is the no-effect control and ±100 the full control effect; nearly all actives have a fitted effect of over 60% in size
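Displacement of a biotinylated histone H3(1-15) peptide monomethylated at Lys9 (75 nM) from L3MBTL1 (50 nM) was measured by AlphaScreen after a 30 min room-temperature compound incubation; cefsulodin titration served as intraplate control.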
HP1b binding inh: blocks HP1-beta chromodomain binding to methylated histone tails; P83916; 390,000 compounds, 0.56% hits; AlphaScreen HP1-beta / biotin-H3K9me3 peptide binding; Potency, µM (titrated, usually from 114 µM), without a hit: at the top dose activity change, negative = inhibition, most hits filed as inhibitors; further: nearly all actives have a fitted effect of over 70% in size
Target sequence (P83916 whole entry, looked up): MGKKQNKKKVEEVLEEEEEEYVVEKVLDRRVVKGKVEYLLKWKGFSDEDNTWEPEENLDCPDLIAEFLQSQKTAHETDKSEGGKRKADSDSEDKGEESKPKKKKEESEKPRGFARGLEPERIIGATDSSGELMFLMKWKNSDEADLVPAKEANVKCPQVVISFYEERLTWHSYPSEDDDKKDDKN
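Compound inhibition of the preformed complex between 50 nM HP1-beta and 50 nM biotinylated H3K9me3 peptide was read by AlphaScreen. Buffer was PBS pH 7.4 with 0.01% Tween-20. Incubations ran 30 min at room temperature, with 10 ug/mL donor/acceptor beads.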
JMJD2A Tudor inh: blocks the human JMJD2A Tudor domain. O75164. AlphaScreen JMJD2A-Tudor / H3K4me3 peptide binding. Potency, µM (highest dose often 114 µM), for inactives: at the highest dose activity change, negative = inhibition, hits mostly inhibitors. 390,000 compounds, 4.4% hits; further: on the % scale 0 is the no-effect control and ±100 the full control effect; nearly all actives have a fitted effect of over 50% in size
BAZ2B inh: BAZ2B (human) inhibition | Potency, µM (titrated, usually from 114 µM), without a hit: at the highest dose activity change, negative = inhibition, most hits filed as inhibitors | 360,000 compounds, 4.4% hits | AlphaScreen BAZ2B-H3K14Ac peptide displacement | Q9UIF8; further: on the % scale 0 is the no-effect control and ±100 the full control effect; nearly all actives have a fitted effect of over 60% in size
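BAZ2B 50 nM plus b-H3(5-23)K14Ac 50 nM, PBS pH 7.4/0.01% Tween-20, 30 min RT; compound added (max 110 uM), 30 min RT; streptavidin donor/Ni-chelate acceptor beads 10 ug/mL final, 20 min dark; AlphaScreen read.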
G9a inh: inhibitors of human histone lysine methyltransferase G9a. G9a H3K9 monomethylation, AlphaScreen, 2 h. Q96KQ7. 350,000 compounds, 8.8% hits. Potency, µM (doses to about 102 µM), for inactives: top-dose activity, negative = inhibition, actives largely listed as inhibitors; further: on the % scale 0 is the no-effect control and ±100 the full control effect; nearly all actives have a fitted effect of over 75% in size
Target sequence (Q96KQ7 913-1193 limits assumed): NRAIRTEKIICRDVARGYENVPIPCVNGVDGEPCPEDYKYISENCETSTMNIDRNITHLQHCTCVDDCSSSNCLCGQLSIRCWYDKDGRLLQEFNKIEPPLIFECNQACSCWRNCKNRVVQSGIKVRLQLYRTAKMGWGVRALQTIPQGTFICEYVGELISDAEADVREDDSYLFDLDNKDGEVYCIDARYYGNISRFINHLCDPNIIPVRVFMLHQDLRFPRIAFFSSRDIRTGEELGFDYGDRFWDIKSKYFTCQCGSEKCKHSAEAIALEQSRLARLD
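G9a (20 nM) was preincubated 15 min with compound, then reacted 2 h at room temperature with 500 nM biotin-H3K9 peptide and 20 µM SAM. Monomethyl-H3K9 detected by AlphaScreen using anti-H3K9me1 antibody.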
* marks the source's active call; other numbers are inactive results; ? = inconclusive; · = not tested or not shown; ! = repeats disagree; [ ] = another dose, or the depositor's remark. The call rests on the fitted dose curve; in most records, active means well fitted inhibition curve with a large enough effect; inconclusive means small, poorly fitted or top-dose-only effect; inactive means no such curve, though single readings can be large or run the other way. Potency means the concentration at half of the fitted maximal effect.

SMILES | L3MBTL1 inh | HP1b binding inh | JMJD2A Tudor inh | BAZ2B inh | G9a inh
Cc1ccc(Cl)cc1NC(=O)N(Cc1ccc2c(c1)OCO2)C1CCN(Cc2ccccc2)CC1 | · | 7% | ? | ? | ?
COc1ccc(Cl)cc1NC(=O)CN1C(=O)CN=C(c2ccccc2)c2cc(Cl)ccc21 | · | 0% | -35% | · | ?
CCOC(=O)c1ccc2c(c1)N(CC)C(=O)c1ccccc1S2 | · | 24% | -3% | -7% | 45µM*
C#CCN1CC(=O)N(COC(=O)[C@@H]2[C@@H](C=C(C)C)C2(C)C)C1=O | · | · | · | · | 35%[59 µM]
CN(C)c1ccc(/C=C2/C(=O)NC(=O)N(CCc3ccc(F)cc3)C2=O)cc1 | -8% | 0% | 28µM* | ? | ?
COc1ccc2c(c1O)-c1c(OC)c(OC)cc3c1[C@H](C2)N(C)CC3 | -11% | 24% | 2% | 11% | 2%[59 µM]
CCC(CO)NC(=O)C1C=C2c3cccc4[nH]cc(c34)CC2N(C)C1 (stereo not given) | 7% | 39% | -24% | -6% | ?
NC(=O)c1ccc(N=Nc2c(O)[nH]c(=O)[nH]c2=O)cc1 | 8% | · | · | -2% | 18%
COc1cccc(C(=O)C2CCCN(Cc3ccccn3)C2)c1 (stereo not given) | -11% | 7% | -19% | -10% | ·
CC(C)(O)C1C2OC(=O)C1[C@]1(O)C[C@H]3O[C@]34C(=O)O[C@H]2[C@]14C (stereo not given in full) (tested in a mixture with another compound) | · | · | · | · | 22%[12.7 µM]
NC(=O)C[N+]1(CC#CC(O)(c2ccccc2)c2ccccc2)CCCC1 | · | 22% | 32µM* | -3% | 35µM*
COc1ccc(CN2C(=O)NC(=O)/C(=C/c3ccc([N+](=O)[O-])o3)C2=O)cc1 | · | · | · | 14µM* | 7.1µM*
NC1CC1c1ccccc1 (stereo not given) | · | · | · | · | 36%[59 µM]
Oc1cccc2cccnc12 | · | -2% | ? | 10µM* | 17%[59 µM]
CC(=O)C1CCC2C3CCC4CC(O)CCC4(C)C3CC(O)C12C (stereo not given) | · | · | · | · | -45%[2.33 µM]
COC(=O)C1C=C2c3cccc4[nH]cc(c34)CC2N(C)C1 (stereo not given) | · | · | · | 40µM* | ?
NC(N)=NCCC[C@@H](N)C(=O)O | · | · | · | · | 35%[59 µM]
CNCCc1c(C)n[nH]c1C | -1% | 20% | -9% | 0% | ?
Cc1ccccc1-n1c(O)c(/C=N/Nc2nc3c(c(=O)n(C)c(=O)n3C)n2C)c(=O)[nH]c1=S | -11% | 3% | ? | ? | ?
Cc1ccc(S(=O)(=O)Oc2ccccc2C=C2C(=O)N(C)C(=O)N(C)C2=O)cc1 | · | 46% | 0% | 0% | ·
O=C1NC(=O)N(CCc2ccc(F)cc2)C(=O)/C1=C\C=C\c1ccccc1 | · | 23% | -29% | -24% | ?
COc1ccc(OC)c(C2C(C#N)=C(N)Oc3c2c(C)nn3-c2ccc(C)cc2)c1 (stereo not given) | -3% | ? | -18%[11.4 µM] | 50µM* | 25µM*
CCN(CC)CCCN=Cc1c(O)n(CCc2ccc(OC)c(OC)c2)c(=O)[nH]c1=O | 2% | 30% | -16% | 9% | -6%
Cc1ccccc1-n1c(/C=C/c2ccc(N(C)C)cc2)nc2ccccc2c1=O | · | 25% | 22µM* | 22µM* | -35%[59 µM]
COc1cc(C=C2C(=O)NC(=O)NC2=O)ccc1OS(=O)(=O)c1ccccc1[N+](=O)[O-] | · | ? | 32µM* | 50µM* | 10µM*
SMILES | L3MBTL1 inh | HP1b binding inh | JMJD2A Tudor inh | BAZ2B inh | G9a inh
COc1ccc2c(c1OC)C(=O)OC2c1c(O)n(Cc2ccc(F)cc2)c(=O)[nH]c1=O (stereo not given) | · | 21% | 79µM* | ? | -48%[12.7 µM]
C=CCC1(C(C)CCC)C(=O)N=C(S)NC1=O (stereo not given) | · | · | · | · | 3%[59 µM]
CCOC(=O)c1ccc(NC(=O)c2c(O)[nH]c(=O)[nH]c2=O)cc1 | 7.1µM* | 20% | -11% | ? | ?
O=C1C(c2ccccc2)=C(N2CC2)c2ccccc21 | -28% | 20µM* | 45µM* | 35µM* | 40µM*
Fc1ccccc1-c1n[nH]c(=S)n1Cc1ccccc1 | · | 2% | 22µM* | -3% | 3.5µM*
Cc1ccc2c(c1)=C/C(=C\c1c(O)[nH]c(=S)[nH]c1=O)C(=O)N=2 | -13% | · | · | ? | 3.5µM*
CN1C[C@H](CNC(=O)OCc2ccccc2)C[C@@H]2c3cccc4c3c(cn4C)C[C@H]21 | -1% | -1% | ? | 45µM* | 24µM*!
COC(=O)C1=C(C)N(Cc2ccco2)C(=O)/C1=C\c1ccc(N(C)C)cc1 | -24% | -73% | 16µM* | ? | ?
O=C1NC(=O)C2(Cc3ccccc3N3CCOCC32)C(=O)N1c1ccccc1 (stereo not given) | · | 13% | -14% | 0% | -4%
CC(N)Cc1cn(Cc2ccccc2)c2ccccc12 (stereo not given) | -1% | -22% | 79µM* | -30% | ?
O=c1oc2ccccc2c(O)c1C(c1ccc([N+](=O)[O-])cc1)c1c(O)c2ccccc2oc1=O | ? | 1% | ? | 56µM* | 40µM*
Cc1ccccc1-n1c(O)c(/C=N/NC(=O)c2ccccc2O)c(=O)[nH]c1=S | ? | -8% | -28%[11.4 µM] | 45µM* | 32%[59 µM]
Cc1c(N=Nc2c(O)[nH]c(=O)[nH]c2=O)c(=O)n(-c2ccccc2)n1C | -23% | 67% | 13µM* | 3.2µM* | ?
CN(C(=O)Cc1ccc(Cl)c(Cl)c1)C(CN1CCCC1)c1cccc(N=C=S)c1 (stereo not given) | · | · | · | · | 18µM*
COc1cc2c(cc1OC)C(C)N(C(=O)c1nccnc1C(=O)O)CC2 (stereo not given) | -5% | -10% | 50µM* | ? | ?
COC(=O)CCCc1[se]c2ccccc2c1I | · | · | · | · | 85%[59 µM]
O=C1NC(=O)C(=Cc2cn(CCOc3ccc4c(c3)OCO4)c3ccccc23)C(=O)N1 | · | 38% | -24% | -8% | ?
CCc1ccc(N2C(=O)NC(=O)/C(=C\c3cc(C)n(-c4cc(C(=O)O)cc(C(=O)O)c4)c3C)C2=O)cc1 | · | -14%[57 µM] | 50µM* | 71µM* | 35µM*
COc1ccc(C(=O)NC(=S)N2C[C@H]3C[C@H](C2)c2cccc(=O)n2C3)cc1 | 6% | 15% | -22% | -7% | 25µM*
O=C(Cn1c(=O)n(Cc2ccccc2)c(=O)c2sc3ccccc3c21)NCc1ccccc1Cl | · | 63% | -5% | -32% | 10%[59 µM]
CCN(CC)c1ccc(CN2CC=C(c3ccc(F)cc3)CC2)cc1 | · | 45µM* | 50µM* | 79µM* | 45µM*
C/C(=N\Nc1ccccc1)c1c(O)n(-c2ccccc2)c(=O)[nH]c1=O | -8% | 35% | 4% | -17% | 50µM*
CC(CNC(=O)c1ccc(CSc2nc3ccncc3n2Cc2ccc(F)cc2)cc1)c1ccccc1 (stereo not given) | · | 31% | -23% | -8% | ?
CC[C@H](C)/C=C(C)/C=C/C1=CC2=C(Cl)C(=O)[C@@](C)(OC(C)=O)C(=O)C2=CO1 | · | 50µM* | 56µM* | · | ·
CCOC(=O)Cn1c(-c2ccccc2)ccc(C#N)c1=O | 29% | 91% | 48% | 43% | 9%[59 µM]
CCC[C@@](C)(COC(N)=O)COC(=O)NC(C)C | · | · | · | · | 19%[21.5 µM]

Assay outcomes deposited in PubChem by National Center for Advancing Translational Sciences (NCATS).
